From PubChem
SW480 rerep: DNA re-replication induction in SW480 cells. SW480 DNA re-replication, Hoechst DNA content imaging, 48 h. Potency, µM (doses to about 46.1 µM), for the others: at the highest dose re-replication activation, hits mostly activators. hit rate 1.8% among 340,000. AID 624297; further: potency means the concentration at half of the fitted maximal effect; % of control where 0% means no effect; nearly all actives have a fitted effect of over 55% in size
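SW480 cells exposed to compounds for 48 hr at 37 C, 5% CO2, then Hoechst-stained 40 min. Nuclear DNA content imaged by fluorescence scanning (405 nm excitation, 500-530 nm emission); re-replication scored as increased high-intensity nuclei.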
IL1B secr inh: blocks inflammasome-driven IL-1 beta release; THP-1 LPS/ATP IL-1B secretion, AlphaLISA, 16 h; hits give low values; hit rate 4.7% among 360,000; activity change, % at 57.5 µM; in the data active means activity change below about -50%; inconclusive means mostly about -30% to -49%; further: on the % scale 0 is the no-effect control and ±100 the full control effect
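Secreted IL-1B measured by AlphaLISA bead assay after 16 h compound exposure of THP-1 cells; compounds (final up to 57.5 uM) added 1 h before LPS (250 ng/mL) and ATP (1.25 mM) stimulation; lower signal means less secretion.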
TDP1 cell noCPT: qHTS for Inhibitors of human tyrosyl-DNA phosphodiesterase 1 (TDP1): qHTS in cells in absence of CPT; DT40 Tdp1-/- hTDP1 cells, no CPT, ATP luminescence, 48 h; hit rate 15% among 420,000; Potency, µM (doses to about 46.2 µM), for inactives: at the top dose activity change, negative = growth inhibition, hits mostly inhibitors; further: potency means the concentration at half of the fitted maximal effect; on the % scale 0 is the no-effect control and ±100 the full control effect; nearly all actives have a fitted effect of over 55% in size
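Growth of hTDP1-complemented DT40 Tdp1-knockout cells is measured by ATP luminescence after at least 48 hr compound exposure at 37 °C, with DMSO substituting for the 20 nM CPT used in the parallel screen.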
TDP1 cell CPT: growth inhibition of DT40 Tdp1-/-;hTDP1 cells with camptothecin (screen for TDP1 inhibitors). chicken DT40 Tdp1-/-;hTDP1 cells + 20 nM CPT, ATP luminescence, 48 h. Potency, µM (highest dose often 46.2 µM), without a hit: at the top dose activity change, negative = growth inhibition, hits mostly inhibitors. hit rate 12% among 420,000. AID 686979; further: potency means the concentration at half of the fitted maximal effect; on the % scale 0 is the no-effect control and ±100 the full control effect; nearly all actives have a fitted effect of over 55% in size
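Cell growth measured by CellTiter-Glo luminescence after a minimum 48 h, 37 C compound exposure with 20 nM CPT in Tdp1-knockout DT40 cells stably expressing hTDP1, seeded 400/well; qHTS titration format.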
BCR signal inh: blocks chronic active B-cell receptor signaling; hit rate 0.05% among 340,000; Potency, µM (top dose mostly 46.1 µM), without a hit: at the top dose activity change, negative = inhibition, usual class: inhibitors; AID 493014; ABC-DLBCL IkBa-CBG/CBR reporter, luminescence ratio, 4 h; active means well fitted inhibition curve with a large enough effect in the signal ratio, with a control signal flat, not every such curve was filed as active; inconclusive means small, poorly fitted or top-dose-only effect, or effect the other way, or a change in a side signal; the % refers to the signal ratio;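 further: potency means the concentration at half of the fitted maximal effect; plate controls were basal doxycycline-induced cells for no effect and cells given 10 µM MG132 for full effect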
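Doxycycline induced both beetle luciferases in TMD8 lymphoma cells; IKK-driven degradation limits the IkappaBalpha-fused green signal, while red luminescence normalises for cell number and nonspecific effects. Compounds tested up to 46 uM, 4 hrs.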
MCF10A rerep: inducers of DNA re-replication in MCF 10A breast cells. MCF 10A DNA re-replication, Hoechst nuclear intensity, 48 h. Potency, µM (doses to about 46.1 µM), for inactives: top-dose activity, positive = re-replication, hits mostly activators. hit rate 2.9% among 350,000. AID 624296; further: potency means the concentration at half of the fitted maximal effect; % of control where 0% means no effect; nearly all actives have a fitted effect of over 50% in size
An asterisk follows results filed as active; ? = inconclusive; · = no result given; [ ] = another dose, or the depositor's remark. Hits are enriched below; roughly 19% of the tested compounds scored in any of these assays. Unless noted, the call rests on the fitted dose curve; in most records, active means well fitted curve in the direction sought with a large enough effect; inconclusive means small, poorly fitted or top-dose-only effect, or another doubt; inactive means no such curve, though single readings can be large; an effect the other way counts as inactive or inconclusive.

SMILES	SW480 rerep	IL1B secr inh	TDP1 cell noCPT	TDP1 cell CPT	BCR signal inh	MCF10A rerep
CC(=O)c1cc(F)c(N2CCOCC2)cc1C	-5%	-2	1%	-14%	-25%	-2%
N#Cc1ccc(OCC(=O)NCC(c2cccs2)N2CCOCC2)cc1 (stereo not drawn)	-13%	20	10%	6%	4%	-22%
O=C(NC1CCCCC1)c1ccc2c(c1)sc1nc(-c3ccc(F)cc3)cn12	·	·	15µM*	13µM*	·	·
Cc1cc(NC(=O)CSc2nnc(COc3cccc(C)c3C)n2Cc2ccco2)no1	-13%	-20	-2%	-13%	?	0%
COCCCNC(=O)C1CCN(C(=O)c2cnn(-c3ccccc3)c2-n2cccc2)CC1	·	·	-4%	-3%	·	·
COCc1c(C(=O)OCC(=O)NCCc2ccc(S(N)(=O)=O)cc2)oc2ccccc12	-3%	10	-3%	5%	-3%	0%
COc1ccc(/C=C/C(=O)NC(C)(C)C)cc1S(=O)(=O)N1CCOCC1	22%	14	-7%	-13%	0%	10%
Cn1c2ccccc2c(=O)c2c(=O)n(-c3ccc(F)cc3)c(C3CCCCC3)nc21	?	85	31%	?	·	2%
CCCCNC(=O)c1cc2cc(CC)ccc2[nH]1	2%	0	-16%	0%	1%	7%
Nc1cc(=O)[nH]c2c1CCC2	·	·	-13%	-1%	·	·
COc1ccc(NC(=O)C2CCN(S(=O)(=O)c3cccc(-c4noc(C)n4)c3)CC2)cc1OC	·	·	21µM*	?	-30%	·
Cc1nc2sc(C(c3ccco3)N3CCN(C(c4ccccc4)c4ccccc4)CC3)c(O)n2n1 (stereo not drawn)	-12%	-7	18µM*	?	?	9%
COC(=O)C(Cc1ccccc1)NC(=O)c1cc(=O)[nH]c2ccccc12 (stereo not drawn)	2%	-103*	-8%	?	1%	14%
Cc1ccc(-n2ncc3c2CC(C)(C)CC3NC(=O)CCc2ccncc2)cc1 (stereo not drawn)	2%	-5	?	?	0%	-2%
C=CCC[C@@H](Cc1ccc(F)cc1)C(=O)OC[C@H](Cc1c[nH]c2ccccc12)NC(=O)[C@@H](CC=C)CC(=O)NCCO	-8%	1	?	?	?	6%
CC(C)(C)n1ncc(Oc2ccccc2[N+](=O)[O-])c(Cl)c1=O	?	0	23µM*	?	-4%	5%
CCOC(=O)N1CCN(S(=O)(=O)c2cc(-c3nn4c(C)nnc4c4ccccc34)ccc2C)CC1	-5%	20	26µM*	?	-3%	-3%
Cc1ccc(C2c3c(oc4ccccc4c3=O)C(=O)N2c2ccc(C)cn2)cc1 (stereo not drawn)	·	·	-10%	15%	·	·
O=S(=O)(NCC(c1cccs1)S(=O)(=O)c1ccccc1)c1ccccc1 (stereo not drawn)	·	·	1.8µM*	1.2µM*	?	·
CCN(C(=O)c1cc2c(=O)[nH]c3ccc(C)cc3c2s1)c1ccccc1F	-6%	13	?	13µM*	7%	?
N#CC1c2ccccc2C=CN1C(=O)N(c1ccccc1)c1ccccc1 (stereo not drawn)	?	-97*	?	?	·	3.3µM*
CN(C)CCCNc1nc2cc(-c3cnn(Cc4ccccc4)c3)sc2c(=O)n1C	·	-3	?	?	·	·
CCCCNC(=O)/C(C#N)=C/c1ccc(F)cc1F	1%	-90*	?	?	?	?
CCOC(=O)c1c(NC(=O)C(C)S(=O)(=O)c2cn(CC)c3ccccc23)sc2c1CCCC2 (stereo not drawn)	7%	-14	6.5µM*	?	6%	-3%
Cc1onc(-c2c(F)cccc2Cl)c1C(=O)Nc1cccc2nsnc12	16µM*	?	3.7µM*	16µM*	1%	?
CC1(C)CC(=O)C2=C(C1)Nc1cc3c(cc1C2c1ccc2c(c1)OCO2)OCO3 (stereo not drawn)	2%	?	?	?	-5%	6%
